From PubChem BioAssay (EPA / NIEHS)
Values joined by “and” are separate entries in the source; they are usually repeats but may differ in a detail not shown here. Equal values may be shown once. Active and inactive are the calls of the source. How the source made its calls: active means hit-call score of the fitted dose curve at least 0.9, where 1 is the maximum; inactive means score below 0.9.

The compounds below were run on TIMP metallopeptidase inhibitor 1 (TIMP1), TIMP1 (gene 7076) (assay: BSK_MyoF_TIMP1: BioMAP Diversity Plus: MyoF Assay for TIMP metallopeptidase inhibitor 1 (TIMP1) Biomarker Activity (AID 2284269)). Conditions: primary human lung fibroblasts.
Outline: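 TIMP-1 levels were determined by ELISA in human lung fibroblasts treated for 24 h. DMSO served as negative control and baseline for upward curve fitting.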
For CCOC(=O)C1=NOC(c2ccccc2)(c2ccccc2)C1, the outcome was “inactive”. For CCOC(=O)/C=C\C(=O)OCC, the outcome was “inactive”. For O=C1CCCCCCCCCCCN1, the outcome was “inactive”. With CCCCCCC=O the outcome was “inactive”. In the case of CCCCCC1=CCCC1=O, the outcome is reported as “inactive”. COc1ccc(C(=O)/C(Br)=C\C(=O)O)cc1 was tested, and the outcome was “inactive”. CCN1CN(CC)CN(CC)C1 was tested, and the outcome was “inactive”. In the case of CCNc1nc(NC(C)(C)C)nc(OC)n1, the outcome is reported as “inactive”. For CC1=CC=C(C(C)C)CC1, the outcome was “inactive”. With O=C(O)C(F)(F)C(F)(F)C(F)(F)C(F)(F)C(=O)O the outcome was “inactive”. In the case of CC(C)CCCCCOC(=O)CS, the outcome is reported as “inactive”. For c1ccc2c(c1)[nH]c1ccccc12, the outcome was “inactive”. With CCCCCCCCC(CO)CCCCCC (stereo not given) the outcome was “inactive”. CCCCCCCO was tested, and the outcome was “inactive”. For CC1(C)CC(O)CC(C)(C)N1[O], the outcome was “inactive”. For Fc1ccc(Br)cc1, the outcome was “inactive”. CCCCC1C(=O)N(c2ccccc2)N(c2ccccc2)C1=O was tested, and the outcome was “inactive”. In the case of C[N+](C)(C)CCCNS(=O)(=O)C(F)(F)C(F)(F)C(F)(F)C(F)(F)C(F)(F)C(F)(F)C(F)(F)C(F)(F)F, the outcome is reported as “inactive”. With C=C(C)C(=O)OCCCCCCCCCCCC the outcome was “inactive”. For O=C(Cl)c1c(Cl)c(Cl)c(C(=O)Cl)c(Cl)c1Cl, the outcome was “inactive”. In the case of CCCCCCOC(=O)CCCCC(=O)OCCCCCC, the outcome is reported as “inactive”.

These compounds were tested on Interferon-inducible T-cell alpha chemoattractant (ITAC), CXCL11 (gene 6373) (assay: BSK_BE3C_ITAC: BioMAP Diversity Plus: BE3C Assay for Interferon-inducible T-cell alpha chemoattractant (ITAC) Biomarker Activity (AID 2284279)). Conditions: primary human bronchial epithelial cells.
Outline: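 The assay measures I-TAC levels by ELISA in human primary bronchial epithelial cell cultures 24 hours after chemical treatment. Values reflect signal increase over the DMSO baseline.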
CC(C)C(=O)OCCc1ccccc1 was tested, and the outcome was “inactive”. In the case of Oc1ccccc1Cc1ccccc1O, the outcome is reported as “inactive”. In the case of CC(CCC(=O)O)(c1ccc(O)cc1)c1ccc(O)cc1, the outcome is reported as “inactive”. For CCCC(C)C(=O)OCC (stereo not given), the outcome was “inactive”. With c1ccc(Nc2cccc3ccccc23)cc1 the AC50 was 27.2 µM (active) and 30.3 µM (active). O=C(O)C(F)(F)C(F)(F)C(F)(F)C(F)(F)C(=O)O was tested, and the outcome was “inactive”. C[N+](C)(C)CCCNS(=O)(=O)C(F)(F)C(F)(F)C(F)(F)C(F)(F)C(F)(F)C(F)(F)C(F)(F)C(F)(F)F was tested, and the outcome was “inactive”. With CCCCCCCCCCCC(=O)N(C)CC(=O)O the outcome was “inactive”. With Nc1nc(N)nc(-c2ccccc2)n1 the outcome was “inactive”.
